Compound activity as filed in PubChem.
Only a selection was taken, and hits are over-represented in it overall.
KDM5B inh: Primary screen for KDM5B Histone Demethylases FDH-coupled qHTS; Lysine-specific demethylase 5B (Homo sapiens), Q9UGL1; KDM5B demethylase, FDH-coupled NADH fluorescence (FDH is formaldehyde dehydrogenase); Potency, µM (doses to about 57.7 µM), most hits filed as inhibitors; actives 2.6% (n = 220,000); AID 1347165, 2019; active = well fitted inhibition curve with a large enough effect; note: 0% is about no effect; nearly all actives have a fitted effect of over 70% in size
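qHTS format, multiple compound concentrations. Buffer 50 mM HEPES pH 7.5/0.01% Tween-20; 200 nM KDM5BΔAP final; 10 min compound preincubation; substrate-mix levels 12.5 µM peptide, 25 µM α-KG, 0.25 mM NAD⁺; 30 min RT; ΔRFU.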
* hit, by the source's call; i = inactive. Potency is the fitted concentration of half-maximal effect.

SMILES	KDM5B inh
CN(C)CCNC(=O)c1nc(-c2ccccc2)cc2[nH]ccc12	i
CC(C)C[C@@H]1N[C@H](C(=O)NCc2ccccc2)Cc2cn(Cc3ccncc3)c3cccc1c23	i
O=C1NC2(CCN(Cc3ccccc3C(F)(F)F)CC2)COc2ccccc21	i
COc1cc(C#N)ccc1OCc1ccc(F)cc1Br	i
CS(=O)(=O)CC(O)c1cc2n(n1)CCN(c1cncc(C(N)=O)n1)C2 (centres undefined)	25.1µM*
O=C1N[C@@H]2CCN(C(=O)C3CCCCC3)[C@@H]2C(=O)N1c1ccc(Oc2ccccc2)cc1	i
Cn1nc(-c2nncn2CC2CC2)c2c1CCN(C(=O)c1[nH]nc3c1COc1ccccc1-3)C2	i
Cc1noc2c(N3CCOCC3)cc(-c3cccnc3)nc12	i
CC(C#N)OC(=O)c1cc(C(C)C)nc2ccccc12 (centres undefined)	i
CC(Oc1ccc2ccccc2c1)C(=O)N1CCCOCC1 (centres undefined)	i
Cc1ccc(NC(=O)Cn2c(C)cc(C)c(C#N)c2=O)cc1F	i
O=C(NC1CCN(c2cc(-c3ccc(F)cc3)[nH]n2)CC1)c1ccc(F)c(Cl)c1	i
Cc1nnnn1-c1cccc(-c2nc(C3CCOC3)no2)c1 (centres undefined)	i
Cc1c(-c2ccccc2)c(=O)oc2cc(OC(=O)C3CC3)ccc12	i
CS(=O)(=O)CC(O)c1cc2n(n1)CCN(Cc1ccc(Cl)s1)C2 (centres undefined)	i
CC(C)C[C@@H]1N[C@H](C(=O)O)Cc2cn(Cc3nccn3C)c3cccc1c23	31.6µM*
CC(C)NC(=O)N1CC2ON=C(C(=O)NCc3cccnc3)C2C1 (centres undefined)	i
COc1ccc(-c2noc([C@@H]3CCCN3C(=O)c3ccc(C)cc3)n2)cc1OC	i
COCCNC(=O)c1ccc2c(c1)N(C)C(CC(=O)NCc1ccoc1)CO2 (centres undefined)	28.2µM*
CC(C)C(=O)N1Cc2ccccc2CC2(CCCN2Cc2ccncc2)C1 (centres undefined)	56.2µM*
O=C(NCc1ccco1)N1CCc2c(nc(-c3ccc(F)cc3)[nH]c2=O)C1	i
O=C1COc2ccc(-c3ccncc3)nc2CN1Cc1ccc(C(F)(F)F)cc1	39.8µM*
Cc1ccc(C(=O)N2CCN(Cc3ccc(Cl)cc3)CC2)cc1C	i
O=C(NCCc1nc(Cc2ccccc2)no1)[C@H]1CCC[C@@H](O)C1	i
Cc1cc(C)c2[nH]c(C)c(CN(C)C3CCCCC3)c(=O)c2c1	i
SMILES	KDM5B inh
CNC(=O)NCc1ccc(OC)cc1	i
COc1ccc(-c2noc([C@@H]3CCCN3C(=O)Cc3ccccc3)n2)cc1	i
COc1ccc2[nH]c(C(=O)N3CCc4ccccc4C3)c(C)c2c1	i
COCc1cc(C)nc2sc3c(c12)NCN(c1ccccc1C)C3=O	i
O=C(NCC1Cn2cccc2C(=O)N1Cc1ccccc1)C1CCC1 (centres undefined)	i
C=CCNC(=O)Cc1c2c(n(Cc3ccccc3F)c1C)CCCC2=O	i
O=C(CCN1c2ccccc2Sc2ccccc21)N1CCCC(c2nc(C3CCOCC3)no2)C1 (centres undefined)	25.1µM*
O=C(Nc1cccnc1)c1cc(-c2ccccc2F)cc2c1OCCN2Cc1cccnc1	35.5µM*
CSCC(=O)N[C@H]1CCN2C(=O)c3ccc(Cl)cc3NC(=O)[C@H]12	i
COc1ccccc1-c1cc(NCc2ccncc2)c2onc(C)c2n1	28.2µM*
O=C(NCc1cccs1)c1ccc(-c2ccccc2)cc1	i
